PrPC TRFRET – reduces human prion protein on the cell surface; P04156; cell surface PrPC, TR-FRET read-out; inhibition, % at 13.8 µM; hit rate 0.43% among 370,000; in the data active means inhibition above about 24%; further: 0% = median of the test wells and 100% = reference compound wells
FBA Mtb inh – Mtb fructose-bisphosphate aldolase inhibition; hit rate 2.3% among 360,000; purified M. tuberculosis FBA, fluorescence read-out; AID 588726; inhibition, % at 1 µM; P9WQA3; in the data active means inhibition above about 27%;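 further: 0% = vehicle and 100% = reference inhibitor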
BJeLR lethal – kills HRASV12-expressing BJeLR cells; BJeLR (HRASV12) viability, CellTiter-Glo ATP luminescence, 48 h; inhibition, % (test concentration not listed); hit rate 0.17% among 300,000; in the data active means inhibition above about 50%
GDH-TPI inh – inhibits GDH-TPI coupling enzymes, artifact for Mtb FBA screen. GDH-TPI coupled enzyme counterscreen, NADH absorbance. inhibition, % at 4.8 µM. hit rate 1.2% among 360,000. AID 588335; in the data active means inhibition above about 30%;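 further: 0% = DMSO wells and 100% = wells lacking the enzyme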
RecA intein inh – blocks M. tuberculosis RecA intein splicing; P9WHJ3; cell-free RecA intein splicing, fluorescence; inhibition, % (test concentration not listed); hit rate 0.75% among 290,000; AID 2221; in the data active means inhibition above about 30%;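 further: 0% = vehicle wells and 100% = reference inhibitor control wells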
Target sequence (P9WHJ3 whole entry, looked up): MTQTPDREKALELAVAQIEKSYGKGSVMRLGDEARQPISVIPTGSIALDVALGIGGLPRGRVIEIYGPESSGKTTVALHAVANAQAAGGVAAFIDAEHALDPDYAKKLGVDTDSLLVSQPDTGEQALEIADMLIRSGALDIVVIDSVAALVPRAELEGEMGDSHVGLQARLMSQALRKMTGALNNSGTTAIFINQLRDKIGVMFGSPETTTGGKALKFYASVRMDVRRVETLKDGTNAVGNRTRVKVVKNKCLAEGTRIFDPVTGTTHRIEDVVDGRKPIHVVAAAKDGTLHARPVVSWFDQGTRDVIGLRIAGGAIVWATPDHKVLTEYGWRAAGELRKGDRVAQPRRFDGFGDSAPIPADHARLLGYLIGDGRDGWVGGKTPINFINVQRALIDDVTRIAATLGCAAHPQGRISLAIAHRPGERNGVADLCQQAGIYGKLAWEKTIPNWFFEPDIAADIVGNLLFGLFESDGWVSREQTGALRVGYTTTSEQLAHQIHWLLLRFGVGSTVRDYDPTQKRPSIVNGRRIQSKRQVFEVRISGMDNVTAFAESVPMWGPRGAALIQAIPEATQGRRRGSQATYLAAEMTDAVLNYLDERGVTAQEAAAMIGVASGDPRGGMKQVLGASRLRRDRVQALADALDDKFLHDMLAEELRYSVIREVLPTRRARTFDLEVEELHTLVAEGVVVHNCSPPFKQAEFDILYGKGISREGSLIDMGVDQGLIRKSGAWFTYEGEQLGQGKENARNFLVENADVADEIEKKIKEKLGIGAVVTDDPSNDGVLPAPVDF
Numbers without * were called inactive; i = inactive; x = no result shown; + = active, no number. Rows were chosen to be rich in hits. Some 4.2% of all compounds tested hit in one or more screens of this group.

SMILES	PrPC TRFRET	FBA Mtb inh	BJeLR lethal	GDH-TPI inh	RecA intein inh
O=C(CCS(=O)(=O)c1ccccc1)Nc1ccc(-c2nc3ccccc3s2)cc1	1	31*	x	7	3
COc1ccc(N=CC2=C(O)c3ccccc3C2=O)c(OC)c1	-5	19	4	7	13
O=C(CSc1n[nH]c(-c2ccc(S(=O)(=O)NC3CCCCC3)cc2)n1)N1CCCC1	0	125*	1	2	2
CN(C(=O)/C=C/c1ccco1)c1ccccc1C(=O)O	0	5	7	32*	-2
Cc1cccc(C)c1NC(=O)[C@H]1CC(=O)O[C@@H]1c1ccccc1	6	x	x	x	x
O=C(OC12CCCN(C1)/C(=C/c1ccncc1)C2)c1ccc(Cl)cc1 (centres undefined)	-2	x	x	x	x
O=C(Nc1ccc2ncccc2c1)c1cc(-c2ccc(Cl)cc2)nc2ccccc12	-4	x	x	x	x
Cn1c(/C(C#N)=C/c2cccc(O)c2)nc2ccccc21	5	2	1	16	4
C[C@@H]1CN([C@@H](C)CO)C(=O)CCCn2cc(nn2)CO[C@H]1CN(C)C(=O)Nc1ccc2c(c1)OCCO2	6	x	x	x	x
CCCn1c(=O)c2[nH]c(-c3ccc(S(=O)(=O)O)cc3)nc2n(CCC)c1=O	4	+	x	9	x
CCN(CC)CCn1c(-c2ccc(C)cc2)nc(=S)c2c1CC(C)(C)OC2	1	-2	-1	32*	-1
COc1ccc(-c2cc(C(=O)OCC(=O)c3c(N)n(C)c(=O)n(C)c3=O)c3ccccc3n2)cc1	-2	9	-3	-2	-17
Cc1ccc(N2CCCn3c2cc(C)c(C#N)c3=O)cc1C	-1	5	4	39*	8
COc1ccc(Cl)cc1-n1c(=S)sc2c(=O)[nH]c(SCC(=O)NCC3CCCO3)nc21 (centres undefined)	-3	0	x	38*	x
O=C(NCc1ccccc1)C(c1ccco1)N1CCN(CCN2CCOCC2)CC1 (centres undefined)	-5	x	x	x	x
COc1ccc(-c2cc(=NCCCCCC(=O)O)c3cc(C)ccc3o2)cc1	-25	x	8	50*	-38
CCN(CC)c1ccc(N=Cc2ccc(N(CC)CC)cc2O)cc1	-2	-5	1	14	-2
Cc1ccc2c(c1)c1nnc(SCC(=O)Nc3cccc(Cl)c3C)nc1n2CC(=O)O	-15	3	-3	5	x
Cc1cccc(C2CC(c3ccccc3)=NN2c2ccc(S(N)(=O)=O)cc2)c1 (centres undefined)	-1	+	x	12	x
O=C(CCCCCN1C(=O)C2C3C=CC(C3)C2C1=O)Nc1cc(F)cc(F)c1 (centres undefined)	17	x	x	x	x
COC(=O)C1CN(Cc2cn(Cc3ccc(OC)cc3)nn2)CCS(=O)(=O)N1Cc1ccccc1 (centres undefined)	-5	x	x	x	x
Cc1ccc2nc(-c3ccncc3)c(Nc3ccccc3)n2c1	9	3	-10	6	-1
COc1cc(/C=C2\SC(=O)NC2=O)ccc1OCC(=O)N1CCOCC1	1	2	x	37*	x
O=C(CSc1nnc(-c2cccs2)o1)Nc1cccc2ccccc12	-2	x	x	x	x
NNC(=O)/C(=C\c1ccco1)NC(=O)c1ccco1	3	-1	-10	35*	-1
SMILES	PrPC TRFRET	FBA Mtb inh	BJeLR lethal	GDH-TPI inh	RecA intein inh
CCc1cccc(CC)c1NC(=O)C1SC(=Nc2ccccc2C)C(c2nc3ccccc3s2)=C1N (centres undefined)	25*	-2	-6	-7	-25
COc1ccc(C(=O)n2cnnc2N)cc1	-5	3	-3	0	5
COc1ccc2c(c1)CN1CN(Cc3ccccc3)S(=O)(=O)CC21 (centres undefined)	-8	x	x	x	x
COc1ccc2cc3cc(C(=O)Nc4ccc5c(c4)OCCO5)oc3nc2c1	-3	4	3	43*	-9
O=C(/C=C\c1ccco1)Nc1cc([N+](=O)[O-])ccc1F	-8	-3	62*	30	-2
Cc1c(C(=O)Nc2nnc(C3CC3)s2)oc2c(Cl)cccc12	-1	2	11	37*	-1
CCn1c(=S)sc2c(=O)[nH]c(SCC(=O)Nc3cc(OC)ccc3OC)nc21	4	-2	-5	34*	-5
FCCCOc1ccc(-c2ccnc3ncnn23)cc1	-15	+	-16	0	1
Cc1ccccc1CN1CCCCC(NC(=O)Cc2cccs2)C1=O (centres undefined)	3	x	x	x	x
CCOc1ccc(/C=N/N(C)c2ccccc2)cc1OC	3	-1	-5	33*	0
Brc1c(CSc2nncn2-c2ccccc2)nc2sccn12	-8	1	-11	-9	1
C=C1C(=O)O[C@H]2C[C@H]1[C@@H](OC(C)=O)C/C(C)=C/CC/C(C)=C\CC[C@]2(C)O	38*	0	x	-14	x
CCOP(=O)(OCC)c1nc(-c2ccc(OC)cc2)oc1N1CCOCC1	0	174*	2	11	-2
COc1ccc(-c2ccc3oc(-c4ccc(OC)cc4)c(C#CCO)c3c2)cc1	6	16	25	31*	1
COc1ccc(/C=C/C(=O)O/N=C(\N)c2ccccn2)cc1OC	-5	4	x	45*	x
O=C(O)c1cccc(Nc2c3ccccc3nc3ccccc23)c1	5	124*	-11	0	-72
O=C(O)c1ccc(/C=N/NC(=O)c2cc3c(ccc4ccccc43)o2)cc1	6	-2	19	57*	-6
CC(=O)c1ccc(N2CCN(c3ccc(C(N)=O)cc3[N+](=O)[O-])CC2)cc1	-13	-9	1	33*	-1
C=CCOc1ccc(/C=C2\SC(N3CCCCC3)=NC2=O)cc1	-5	1	-1	38*	4
Cc1cc(Nc2c(C)n(C)n(-c3ccccc3)c2=O)n2c(nc3ccccc32)c1C#N	3	0	1	-3	-2
CCCCCCCCn1c(=O)c(C(=O)OC)c(N)c2ccccc21	11	2	-12	-11	-2
COc1ccc(/C=C\C(=O)c2c(O)ccc3c(C)cc(=O)oc23)cc1	-1	3	5	49*	1
OC(c1ccccc1)(c1ccccc1)C1CCN(CCCOc2ccccn2)CC1	-9	x	x	x	x
COc1ccc(C(CNC(=O)c2ccc(NS(=O)(=O)c3ccccc3)cc2)N2CCOCC2)cc1 (centres undefined)	-2	1	x	-4	x
COc1ccc(C2C(C#N)=C(N)SC(N)=C2C#N)cc1OC	59*	-5	8	8	0
SMILES	PrPC TRFRET	FBA Mtb inh	BJeLR lethal	GDH-TPI inh	RecA intein inh
O=S(=O)(c1cccc(-c2cn3cccnc3n2)c1)N1CCOCC1	-2	+	x	27	x
Cc1cc(C)cc(N(CC(=O)NC2CCC(C)CC2)S(=O)(=O)c2ccccc2)c1 (centres undefined)	-12	x	x	x	x
CCN(CC)Cc1c(O)ccc2c(=O)c(-c3ccc(Cl)cc3)coc12	-10	43*	-2	24	-1
N#Cc1nc(-c2cccc3ccccc23)oc1NCCN1CCOCC1	x	122*	x	33*	-5
O=C(N/N=C/C(Cl)=C/c1ccc([N+](=O)[O-])cc1)C(=O)Nc1cccc(C(=O)O)c1	-8	-2	12	37*	5
Cc1cc(OC(C)C(=O)NCCCN2CCCC2=O)c2c(C)c(C)c(=O)oc2c1 (centres undefined)	-5	112*	9	0	4
